Assay [1] concerns the target Phospholipid hydroperoxide glutathione peroxidase GPX4 (Homo sapiens) (UniProt P36969). Kind of assay: Primary qHTS Assay for Inhibitors of Recombinant Selenoprotein Glutathione Peroxidase 4 (GPX4) (AID 1845192). Note: nearly all actives have a fitted effect of over 65% in size. Note: potency is the fitted concentration of half-maximal effect. The essentials: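 qHTS, GR-coupled: GPX4 200 nM + cpd 30 min RT → GSH 1 mM, NADPH 0.5 mM, GR 100 nM → CHP 0.5 mM start; fluor 340/450 at t0 and t15 min; no-enzyme wells as control.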
In general terms: In qHTS, concentration-response curves come from the screen itself.

Assay [2] has as its target Glutathione peroxidase 1 (Homo sapiens) (UniProt P07203). Kind of assay: Primary qHTS Assay for Inhibitors of Recombinant Selenoprotein Glutathione Peroxidase 1 (GPX1) (AID 1845191). Note: nearly all actives have a fitted effect of over 65% in size. The essentials: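 GPX1 10 nM, GR 100 nM, GSH 1 mM, NADPH 0.5 mM, CHP 0.5 mM (final). 30-min cpd preincubation, RT. Ex340/Em450 read t=0, t=15 min.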
The target in assay [3] is Luciferin 4-monooxygenase (Photinus pyralis) (UniProt P08659). Kind of assay: Primary firefly luciferase (FLuc) qHTS assay for identification of artifact compounds. (AID 1845220). Note: nearly all actives have a fitted effect of over 60% in size. As to conditions: outcome: dose series up to 54.1 µM. The essentials: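 qHTS, 15 min compound preincubation with substrate (10 uM luciferin, 10 uM ATP) at RT, then 10 nM FLuc; 5 min; luminescence; % inhibition vs no-enzyme/DMSO controls, 4-parameter Hill fit.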

The nature of assay [4]: Primary fluorescence-based thiol-reactive (MSTI) qHTS assay for identification of artifact compounds. (AID 1845221).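 Note: series mostly up to about 54 µM; thiol-reactive compounds lower the probe fluorescence signal; nearly all actives have a fitted effect of over 65% in size.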 In short, it runs like this:
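Thiol-reactive compounds detected by quenching of 4 uM MSTI fluorescence (525/598 nm) after 1 h room-temperature dark incubation in PBS pH 7.4, 2% DMSO. qHTS titration; percent inhibition Hill-fitted against Acetyl-MSTI/MSTI controls.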

The test system of assay [5] is Nanoluciferase (engineered Oplophorus gracilirostris luciferase). The assay can be described thus: Primary Nanoluciferase (NLuc) qHTS assay for identification of artifact compounds. (AID 1845222). Note: series mostly up to about 54 µM. In short, it runs like this: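 Luminescence read-out of secreted NLuc in S16 cell conditioned medium (1:55); compounds tested with 15 min RT preincubation, then Nano-Glo substrate 1:100, 5 min. % inhibition vs no-enzyme and DMSO controls, 4-parameter Hill fit.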

A short description of assay [6]: qHTS drug screen for cell cycle checkpoint inhibitors in PARPi-resistant BRCA-mutant ovarian cancer cell lines. (AID 1963452; calls by dose curve). The conditions noted are these: PEO1/OlaR viability, CellTiter-Glo luminescence, 96 h, stronger effect = lower value. In short, it runs like this: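 PEO1, PEO4 and PEO1/OlaR ovarian cancer cells, 600 per well, exposed 96 h at 37C to a dilution series. Viability read by CellTiter-Glo luminescence, normalized to DMSO and empty wells; activity summarized as Z-AUC.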

Where [7] appears, read: measured here: PEO1 parental Z-AUC.

Records with an inconclusive call do not appear. A call without a number means that no potency is given here. The source made the active and inactive calls. Unless noted, calls come from the whole dose curve; as a rule, active = well fitted curve in the direction sought with a large enough effect; inconclusive = small, poorly fitted or top-dose-only effect, or another doubt; inactive = no such curve, though single readings can be large; an effect the other way counts as inactive or inconclusive.

Sequence of Phospholipid hydroperoxide glutathione peroxidase GPX4 (Homo sapiens) (P36969 whole entry, looked up): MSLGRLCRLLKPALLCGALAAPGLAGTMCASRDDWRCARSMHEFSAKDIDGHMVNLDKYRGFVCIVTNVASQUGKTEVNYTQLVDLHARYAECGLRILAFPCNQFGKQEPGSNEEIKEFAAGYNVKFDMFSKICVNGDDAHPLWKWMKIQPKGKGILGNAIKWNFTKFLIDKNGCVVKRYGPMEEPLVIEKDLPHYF
Sequence of Glutathione peroxidase 1 (Homo sapiens) (P07203 whole entry, looked up): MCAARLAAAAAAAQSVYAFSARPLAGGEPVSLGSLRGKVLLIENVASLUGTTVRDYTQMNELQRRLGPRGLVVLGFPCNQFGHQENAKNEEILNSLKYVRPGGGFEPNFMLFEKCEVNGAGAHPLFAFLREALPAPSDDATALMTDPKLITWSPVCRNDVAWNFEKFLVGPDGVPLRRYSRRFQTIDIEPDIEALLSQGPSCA

`O=c1c(-c2ccccc2)c1-c1ccccc1`: in assay [1], the Potency result is “inactive”.

As to `CC(=O)OCC(=O)[C@@]1(O)[C@H](C)C[C@H]2[C@@H]3CCC4=CC(=O)C=C[C@]4(C)[C@@]3(F)[C@@H](O)C[C@@]21C`, the Potency entry in assay [2], in assay [4] and in assay [5] was “inactive” throughout. Moreover, the compound was classed as inactive in assay [3].

Regarding `CCCCCCCCCCCCCCCCCC(=O)OCC(O)CO` (stereo unspecified), the Potency result in assay [1] was “inactive”.

Turning to `COc1cccc2c1C(=O)c1c(O)c3c(c(O)c1C2=O)C[C@@](O)(C(=O)CO)C[C@@H]3O[C@H]1C[C@H](N)[C@H](O)[C@H](C)O1`, the Potency result in assay [1] is “inactive”. Besides, the figures for the Z-AUC in assay [6], in assay [6] (setting [7]) and in assay [6] (measured here: PEO4 Z-AUC) were -0.906 (inactive), -0.971 and -0.369, respectively.

`CCCCCCCCCCCCCCCCOP(=O)([O-])OCC[N+](C)(C)C`: in assay [1], the Potency entry is “inactive”.

`CC/C(=C(/CC)c1ccc(O)cc1)c1ccc(O)cc1`: the Potency entry in assay [2] is “inactive”. Besides, the figures for the Z-AUC in assay [6], in assay [6] (setting [7]) and in assay [6] (measured here: PEO4 Z-AUC) were -0.318 (inactive), -0.188 and 0.271, respectively.

As to `O=c1[nH]c(=O)n([C@H]2C[C@H](O)[C@@H](CO)O2)cc1C(F)(F)F`, the Potency result in assay [2] and in assay [1] was “inactive” each time. For the same compound, the Z-AUC is -0.642 (inactive) in assay [6], -0.928 in assay [6] (setting [7]) and -0.403 in assay [6] (measured here: PEO4 Z-AUC).

`CN(C)CC/C=C1/c2ccccc2COc2ccc(CC(=O)O)cc21`: the Potency entry in assay [1] is “inactive”. The Z-AUC in assay [6] was -0.218 (inactive); in assay [6] (setting [7]), 0.35; in assay [6] (measured here: PEO4 Z-AUC) it was -0.471.

As for `Cc1ccc(C(=O)C(C)CN2CCCCC2)cc1` (stereo unspecified), the Potency entry in assay [1], in assay [4] and in assay [5] was “inactive” each time. The compound was classed as inactive in assay [3].

On to `Cc1c(C(C)C)c(=O)n(-c2ccccc2)n1C`, for which, in assay [1], the Potency result is “inactive”.

As for `CCCCc1nc(Cl)c(CO)n1Cc1ccc(-c2ccccc2-c2nn[nH]n2)cc1`, in assay [1], the Potency entry was “inactive”.

In the case of `Cc1nc2n(c(=O)c1CCN1CCC(c3noc4cc(F)ccc34)CC1)CCC[C@H]2O`, the Potency entry in assay [1], in assay [4] and in assay [5] was “inactive” in each case. The result in assay [3] was inactive.

Turning to `NC(=NCCCCCCN=C(N)/N=C(\N)Nc1ccc(Cl)cc1)/N=C(\N)Nc1ccc(Cl)cc1`, the Potency result in assay [2], in assay [4] and in assay [5] was “inactive” in each case. Further, the result in assay [3] was inactive.

As to `CN1CCN(C(c2ccccc2)c2ccccc2)CC1`, the Potency result in assay [1] and in assay [5] was “inactive” each time. The compound was called inactive in assay [3].

In the case of `CC1(C)O[C@@H]2C[C@H]3[C@@H]4C[C@H](F)C5=CC(=O)C=C[C@]5(C)[C@H]4[C@@H](O)C[C@]3(C)[C@]2(C(=O)CO)O1`, the Potency entry in assay [1] is “inactive”. For the same compound, the Z-AUC in assay [6] is 0.212 (inactive); in assay [6] (setting [7]) it was 1.77; in assay [6] (measured here: PEO4 Z-AUC) it was 0.487.

Regarding `Cc1ncc(CSSCc2cnc(C)c(O)c2CO)c(CO)c1O`, in assay [1], the Potency result is “inactive”.

For the compound `C[C@H](O)C(=O)Nc1c(I)c(C(=O)NC(CO)CO)c(I)c(C(=O)NC(CO)CO)c1I`, the Potency result in assay [1] was “inactive”.

Turning to `Cc1c(C(N)=O)cc([N+](=O)[O-])cc1[N+](=O)[O-]`, the Potency entry in assay [1] is “inactive”.

Regarding `CC(=O)Oc1ccc(C(=C2CCCCC2)c2ccc(OC(C)=O)cc2)cc1`, the Potency entry in assay [1] was “inactive”.

Regarding `COC1=CC(=O)C[C@@H](C)[C@]12Oc1c(Cl)c(OC)cc(OC)c1C2=O`, the Potency result in assay [1] is “inactive”.

For the compound `OC[C@H]1O[C@H](O[C@]2(CCl)O[C@H](CCl)[C@@H](O)[C@@H]2O)[C@H](O)[C@@H](O)[C@H]1Cl`, the Potency entry in assay [1], in assay [4] and in assay [5] was “inactive” throughout. In addition, in assay [3], the compound was classed as inactive.

In the case of `CC(C)(C)CC(C)(C)c1ccc(OCCOCC[N+](C)(C)Cc2ccccc2)cc1`, the Potency result in assay [1], in assay [4] and in assay [5] was “inactive” each time. Further, the compound was classed as inactive in assay [3].

As for `COc1ccc(CCN2CCC(Nc3nc4ccccc4n3Cc3ccc(F)cc3)CC2)cc1`, the Potency entry in assay [1] was “inactive”.

`C[n+]1c2cc(N)ccc2cc2ccc(N)cc21` (tested in a mixture with another compound): in assay [1], the Potency entry is “inactive”.

In the case of `CC(C)N=C(N)/N=C(\N)Nc1ccc(Cl)cc1`, the Potency result in assay [1] is “inactive”.

In the case of `CN(C/C=C/c1ccccc1)Cc1cccc2ccccc12`, the Potency entry in assay [1] was “inactive”.

As for `COc1cccc(CCc2ccccc2OCC(CN(C)C)OC(=O)CCC(=O)O)c1` (stereo unspecified), the Potency result in assay [1] was “inactive”.

As to `CCN1CCN(c2cc3c(cc2F)c(=O)c(C(=O)O)cn3C2CC2)CC1`, the Potency result in assay [1] is “inactive”.

On to `O=C(O)CCCCC(=O)O`, for which the Potency result in assay [1] was “inactive”.

Regarding `Cc1c(N(C)CS(=O)(=O)O)c(=O)n(-c2ccccc2)n1C`, the Potency in assay [1] is 2000 nM (active).

`CC(=O)OCC(=O)[C@@]12OC(C)(C)O[C@@H]1C[C@H]1[C@@H]3C[C@H](F)C4=CC(=O)C=C[C@]4(C)[C@@]3(F)[C@@H](O)C[C@@]12C`: in assay [2], the Potency result is “inactive”. The Z-AUC in assay [6] is -0.667 (inactive); in assay [6] (setting [7]), 0.136; in assay [6] (measured here: PEO4 Z-AUC), -0.783.

In the case of `O=C(OCCOCCO)c1ccccc1Nc1cccc(C(F)(F)F)c1`, the compound was classed as inactive in assay [3]. In addition, the Potency entry in assay [4] and in assay [5] was “inactive” throughout.

As for `Cc1ccccc1C(=O)Nc1ccc(C(=O)N2CCCC(N(C)C)c3ccccc32)cc1` (stereo unspecified), the Potency result in assay [1], in assay [4] and in assay [5] was “inactive” each time. Further, in assay [3], the result was inactive.

As for `CC(=O)OCC(=O)[C@@]12N=C(C)O[C@@H]1C[C@H]1[C@@H]3CCC4=CC(=O)C=C[C@]4(C)[C@H]3[C@@H](O)C[C@@]12C`, the Potency result in assay [1] is “inactive”. Further, the Z-AUC is 0.653 (inactive) in assay [6], 1.08 in assay [6] (setting [7]) and 0.153 in assay [6] (measured here: PEO4 Z-AUC).

The record behind these values is PubChem BioAssay (NCATS).
